The values that follow come from PubChem BioAssay (EPA / NIEHS).

A short description of experiment [1]: ACEA_ER_80hr: ACEA Biosciences xCELLigence Real-Time Cell Analysis on Estrogen Receptor Agonism for Proliferation (AID 2282667; active = hit-call score of the fitted dose curve at least 0.9, where 1 is the maximum). As to conditions: T47D proliferation, impedance (xCELLigence), 80 h. The method in brief: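 Real-time impedance growth kinetics of human T-47D breast cells read 80 h after dosing, gain-of-signal fitted relative to DMSO. Compounds: 1:4 serial series, top final concentration 100 uM, n = 2.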

The nature of experiment [2]: APR_HepG2_CellCycleArrest_24hr: Apredica 24-hour HepG2 Assay for Cell Cycle Arrest (AID 2282905).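 Note: cell cycle arrest scored as ratio of 2N to 4N nuclear DNA content.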 As to conditions: imaging, actives raise or lower the signal. The method in brief:
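Cell cycle arrest is scored from nuclear DNA content measured by high-content imaging of Hoechst 33342-stained HepG2 cells following 24-hour treatment at ten concentrations up to 200 uM, with DMSO as baseline.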

Experiment [3] can be described thus: APR_HepG2_NuclearSize_24hr: Apredica 24-hour HepG2 Assay for Nuclear Size (AID 2282907). As to conditions: high-content imaging, actives raise or lower the signal. The method in brief: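 Compounds in DMSO (final 0.5%) were added to human HepG2 hepatoma cells at ten concentrations up to 200 uM for 24 hr. Fixed nuclei were stained with Hoechst 33342, and nuclear diameter was quantified from automated images.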

Experiment [4] is described as follows: APR_HepG2_CellLoss_24hr: Apredica 24-hour HepG2 Assay for Cell Loss (AID 2282908).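 For AC50: fit in both directions so a hit may be cell loss or gain.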 As to conditions: high-content imaging. Summed up: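 Cell number is quantified by fluorescence imaging of Hoechst 33342-stained nuclei following dosing at 0.39–200 uM in 0.5% DMSO. Curves are fitted in both directions from the DMSO baseline.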
The nature of experiment [5]: APR_HepG2_MicrotubuleCSK_24hr: Apredica 24-hour HepG2 Assay for Microtubule CSK Stabilty (AID 2282909). As to conditions: HepG2 microtubule cytoskeleton imaging, actives raise or lower the signal. Summed up: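 Steps: dose HepG2 for 24 h (0.39–200 uM, 0.5% DMSO); fix 30 min in 3.7% formaldehyde at room temperature; permeabilize; stain alpha-tubulin 60 min; image microtubule cytoskeleton at 20x. Signal change fitted in both directions relative to DMSO.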

The nature of experiment [6]: APR_HepG2_MitoticArrest_24hr: Apredica 24-hour HepG2 Assay for Mitotic Arrest (AID 2282910). As to conditions: high-content imaging, actives raise or lower the signal. The method in brief:
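HepG2 human liver cells were exposed to compounds at 0.39–200 uM (10 concentrations, duplicate) in 0.5% v/v DMSO for 24 hr, then fixed and immunostained for phospho-histone H3 with Hoechst 33342. Mitotic arrest came from HCS fluorescent imaging, fitted bidirectionally against DMSO.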

Experiment [7] can be described thus: APR_HepG2_MitoMembPot_24hr: Apredica 24-hour HepG2 Assay for Mitochondrial Membrane Potential (AID 2282911). As to conditions: imaging, actives raise or lower the signal. The method in brief:
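Mitochondrial membrane potential imaged via MitoTracker Red CMXRos (250 nM, 30 min pre-fixation) in fixed HepG2 cells with Hoechst nuclear identification. Ten concentrations 0.39–200 uM, 24 h treatment, 0.5% DMSO; CCCP as positive control.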

Experiment [8] in a line: APR_HepG2_MitoMass_24hr: Apredica 24-hour HepG2 Assay for Mitochondrial Mass (AID 2282912). As to conditions: high-content imaging, actives raise or lower the signal. The method in brief: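 The liver line HepG2 was dosed in duplicate across a 0.39–200 uM series, with final DMSO held at 0.5% v/v, and harvested at 24 hr. High-content imaging measured mitochondrial dye staining.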

Experiment [9] can be described thus: APR_HepG2_p53Act_24hr: Apredica 24-hour HepG2 Assay for p53 Activation (AID 2282913).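 Note: p53 protein immunofluorescence averaged per cell in HepG2 with Hoechst nuclei.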 As to conditions: high-content imaging, actives raise or lower the signal. Summed up:
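Fluorescence imaging of formaldehyde-fixed HepG2 cells labelled for p53 and with Hoechst, 24 h after dosing (0.39–200 uM, duplicate wells, 0.5% v/v DMSO). Signal fitted in both directions relative to DMSO.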

The nature of experiment [10]: APR_HepG2_CellCycleArrest_72hr: Apredica 72-hour HepG2 Assay for Cell Cycle Arrest (AID 2282914). As to conditions: high-content imaging, actives raise or lower the signal. The method in brief: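 Read-out: nuclear DNA content from Hoechst 33342 high-content imaging (20x, six fields/well) after 3.7% formaldehyde fixation, fitted bidirectionally against DMSO. Treatment was 72 h in HepG2, ten concentrations 0.39–200 uM, duplicate, 0.5% DMSO.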

Molecules are shown by their SMILES. Inconclusive results are not listed. Calls of active or inactive are those of the source. Rule for the calls, unless noted: active = hit-call score of the fitted dose curve at least 0.9, where 1 is the maximum; inactive = score below 0.9.

Broadly, the AC50 is the concentration at which the activity in the assay is half-maximal.

Turning to `COc1ccc(C)cc1N`, the call in experiment [1], in [2], in [3], in [4], in experiment [5] and in experiment [6] was inactive. Further, the molecule was classed as inactive in [7], in [8], in experiment [9] and in experiment [10].

Consider `COc1cc(/C=C/C(=O)CC(=O)/C=C/c2ccc(O)c(OC)c2)ccc1O`, for which the molecule was classed as inactive in experiment [1], in experiment [2], in experiment [3], in [5], in [8] and in experiment [10]. Also, the AC50 is 38 µM (active) in [4], 56.1 µM (active) in experiment [6], 48 µM (active) in experiment [7] and 84.6 µM (active) in experiment [9].

Consider `Cc1ccccc1Cl`, for which the outcome in [1], in [2], in [3], in experiment [4], in experiment [5] and in experiment [6] was inactive. Further, the molecule was classed as inactive in [7], in experiment [8], in [9] and in experiment [10].

For the molecule `C[C@]12C=CC(=O)C=C1CC[C@@H]1[C@@H]2C(=O)C[C@@]2(C)[C@H]1CC[C@]2(O)C(=O)CO`, the half-maximal activity concentration (AC50) in [1] was 14.8 µM (active). In addition, the molecule was called inactive in experiment [2], in experiment [3], in experiment [4], in experiment [5], in [6] and in experiment [7]. Further, the molecule was classed as inactive in [8], in experiment [9] and in experiment [10].

On to `c1cc(-c2ccncc2)ccn1`, for which the molecule was classed as inactive in experiment [1], in experiment [2], in [3], in experiment [4], in [5] and in experiment [6]. In addition, the result in experiment [7], in [8], in experiment [9] and in experiment [10] was inactive.

On to `Cc1ccc(C)c(C)c1`, for which the molecule was classed as inactive in experiment [1], in experiment [2], in [3], in experiment [4], in [5] and in [6]. In addition, the outcome in experiment [7], in experiment [8], in experiment [9] and in experiment [10] was inactive.

For `CC(=O)Oc1ccccc1C(=O)O`, the molecule was called inactive in [1], in [2], in [3], in experiment [4], in experiment [5] and in experiment [6]. Moreover, the molecule was called inactive in experiment [7], in experiment [8], in experiment [9] and in experiment [10].

With `CC(C)(C)c1cc(O)c(C(C)(C)C)cc1O`, the call in [1], in experiment [2], in experiment [3], in experiment [5] and in experiment [7] was inactive. For the same molecule, the AC50 was 53.6 µM (active) in [4]; 83.6 µM (active) in experiment [6]; 82.8 µM (active) in experiment [8]; 79.8 µM (active) in experiment [9]; 51.3 µM (active) in experiment [10].

Consider `NCCO`, for which the outcome in experiment [1], in experiment [2], in experiment [4], in [5], in [6] and in experiment [7] was inactive. In addition, the outcome in [8], in experiment [9] and in [10] was inactive.

`Cc1ccc2ncccc2c1`: the result in [1], in experiment [2], in experiment [3], in [5], in experiment [6] and in [7] was inactive. Further, the outcome in [8], in experiment [9] and in experiment [10] was inactive.

`Cc1cccc([N+](=O)[O-])c1C`: the molecule was classed as inactive in [1], in experiment [2], in experiment [4], in experiment [5], in experiment [6] and in [7]. The call in [8], in [9] and in [10] was inactive.

In the case of `CC(=O)OC/C=C(\C)CCC=C(C)C`, the result in experiment [1], in experiment [2], in experiment [3], in experiment [5], in experiment [6] and in experiment [7] was inactive. The outcome in experiment [8], in experiment [9] and in experiment [10] was inactive.

For `CNC(=O)[C@H]1O[C@@H](n2cnc3c(NCc4cc(Cl)ccc4OCc4cc(C)no4)ncnc32)[C@H](O)[C@@H]1N`, the outcome in experiment [1], in experiment [2], in experiment [3], in [5], in [6] and in experiment [8] was inactive. Further, the molecule was classed as inactive in experiment [9] and in experiment [10]. The AC50 in [7] was 0.0385 µM (active).

On to `CC(CO)OC(C)CO` (stereo unspecified) (tested in a mixture with another compound), for which the call in experiment [1], in experiment [2], in experiment [3], in experiment [5], in experiment [6] and in experiment [7] was inactive. Also, the result in [8], in experiment [9] and in experiment [10] was inactive.

As to `CCCCCCCCCCCC(=O)OC`, the outcome in [1], in experiment [2], in experiment [3], in [5], in experiment [6] and in experiment [7] was inactive. Further, the molecule was classed as inactive in experiment [8], in experiment [9] and in [10].

On to `CCCCCCCCCCC`, for which the outcome in [1], in [2], in [4], in [5], in experiment [6] and in experiment [7] was inactive. Besides, the result in experiment [8], in experiment [9] and in [10] was inactive.

Take `CCCCCCC(=O)OCC`: the call in experiment [1], in experiment [2], in [3], in experiment [5], in experiment [6] and in experiment [7] was inactive. The molecule was classed as inactive in experiment [8], in experiment [9] and in [10].

Consider `CC1(C)CC(N=C=O)CC(C)(CN=C=O)C1` (stereo unspecified), for which the call in [1], in experiment [2], in [4], in [5], in experiment [6] and in [7] was inactive. Also, the result in [8] and in experiment [9] was inactive. Also, in experiment [10], the AC50 is 92.5 µM (active).

In the case of `COc1cc(C=O)ccc1O`, the call in experiment [1], in experiment [2], in [4], in [5], in experiment [6] and in [7] was inactive. Moreover, the molecule was classed as inactive in experiment [8], in experiment [9] and in [10].

As for `Cc1c(C(=O)O)c(O)cc2c1C(=O)c1c(O)c([C@@H]3O[C@H](CO)[C@@H](O)[C@H](O)[C@H]3O)c(O)c(O)c1C2=O`, the outcome in experiment [1], in [2], in experiment [3], in experiment [5], in experiment [6] and in experiment [7] was inactive. The result in [8], in [9] and in [10] was inactive.

Turning to `C[Si]1(C)O[Si](C)(C)O[Si](C)(C)O[Si](C)(C)O1`, the outcome in experiment [1], in [2], in [4], in [5], in experiment [6] and in experiment [7] was inactive. Further, the molecule was called inactive in experiment [8], in experiment [9] and in experiment [10].

For `CCCCCCCCCCCCCCCCCC(=O)O`, the AC50 in [1] is 2.04 µM (active). Also, the call in experiment [2], in experiment [3], in experiment [5], in experiment [6], in experiment [7] and in [8] was inactive. Besides, the call in experiment [9] and in experiment [10] was inactive.
